Compound activity from PubChem BioAssay.
Six1-Eya2 blk – inhibitors of human Six1/Eya2 interaction; AlphaScreen GST-Six1/His-Eya2 binding, biochemical; active compounds read low; AID 651725; actives 0.56% (n = 360,000); Q15475+O00167; activity change, % (no concentration beside the values); in the data active = activity change below about -65%; inconclusive = mostly about -30% to -63%
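Homogeneous AlphaScreen proximity assay pairing GST-Six1 with His-tagged Eya2 (added as 5X mix: 250 nM and 500 nM) in 50 mM Tris pH 8.0, 300 mM NaCl, 1 mM TCEP. Glutathione donor and nickel acceptor beads; 1 h, 37 °C, dark.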
DT40 TDP1 CPT – DT40-hTDP1 cell growth loss with CPT | chicken DT40 Tdp1-/-;hTDP1 cells + 20 nM CPT, ATP luminescence, 48 h | actives 12% (n = 420,000) | Potency, µM (series often up to 46.2 µM), hits mostly inhibitors; also: nearly all actives have a fitted effect of over 55% in size
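Cell growth measured by CellTiter-Glo luminescence after a minimum 48 h, 37 C compound exposure with 20 nM CPT in Tdp1-knockout DT40 cells stably expressing hTDP1, seeded 400/well; qHTS titration format.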
IL1B secr inh – inflammasome signaling inhibition, IL-1 beta readout; actives 4.7% (n = 360,000); AID 743279; THP-1 LPS/ATP IL-1B secretion, AlphaLISA, 16 h; active compounds read low; activity change, % at 57.5 µM; in the data active = activity change below about -50%; inconclusive = mostly about -30% to -49%
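Secreted IL-1B measured by AlphaLISA bead assay after 16 h compound exposure of THP-1 cells; compounds (final up to 57.5 uM) added 1 h before LPS (250 ng/mL) and ATP (1.25 mM) stimulation; lower signal means less secretion.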
TDP1 block – inhibitors of human tyrosyl-DNA phosphodiesterase TDP1 | Q9NUW8 | AID 485290 | recombinant TDP1, AlphaScreen DNA substrate cleavage | actives 0.28% (n = 350,000) | Potency, µM (top dose mostly 130 µM), actives largely listed as inhibitors; also: nearly all actives have a fitted effect of over 40% in size
Target sequence (Q9NUW8 whole entry, looked up): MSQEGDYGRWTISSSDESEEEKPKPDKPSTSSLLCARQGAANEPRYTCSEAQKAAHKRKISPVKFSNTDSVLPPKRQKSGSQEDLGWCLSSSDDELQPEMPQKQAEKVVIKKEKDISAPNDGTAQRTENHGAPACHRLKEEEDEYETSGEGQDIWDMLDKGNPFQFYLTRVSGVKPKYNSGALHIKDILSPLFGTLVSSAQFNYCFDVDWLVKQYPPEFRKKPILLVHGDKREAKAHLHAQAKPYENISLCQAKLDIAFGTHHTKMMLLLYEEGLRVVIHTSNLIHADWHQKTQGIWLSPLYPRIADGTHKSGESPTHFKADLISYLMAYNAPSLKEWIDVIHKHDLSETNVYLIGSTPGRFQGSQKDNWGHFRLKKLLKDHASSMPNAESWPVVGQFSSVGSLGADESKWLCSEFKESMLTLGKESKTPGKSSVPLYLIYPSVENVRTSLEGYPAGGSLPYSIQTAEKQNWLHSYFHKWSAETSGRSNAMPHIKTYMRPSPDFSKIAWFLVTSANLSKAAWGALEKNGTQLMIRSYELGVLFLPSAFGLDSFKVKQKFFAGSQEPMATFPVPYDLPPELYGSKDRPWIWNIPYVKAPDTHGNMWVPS
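Enzyme-compound mixtures sat 15 min at room temperature, followed by a 5 min reaction with 15 nM final substrate and 10 min with AlphaScreen beads. Recombinant human Tdp1 was used at 1 nM final.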
DT40 TDP1 no CPT – qHTS for Inhibitors of human tyrosyl-DNA phosphodiesterase 1 (TDP1): qHTS in cells in absence of CPT. DT40 Tdp1-/- hTDP1 cells, no CPT, ATP luminescence, 48 h. Potency, µM (doses to about 46.2 µM), usual class: inhibitors. actives 15% (n = 420,000); also: nearly all actives have a fitted effect of over 55% in size
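Chicken DT40 Tdp1-/- cells stably complemented with human TDP1 were seeded at 400 cells/well with DMSO in place of 20 nM camptothecin. After compound pinning, cells grew at least 48 hr at 37 °C; viability read by CellTiter-Glo luminescence.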
CtBP-E1A blk – CtBP/E1A binding inhibition. actives 0.49% (n = 340,000). activity change, % (no concentration beside the values). AlphaScreen GST-E1A/His-CtBP binding, 1536-well; active compounds read low; in the data active = activity change below about -65%; inconclusive = mostly about -30% to -63%
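Protein mix (5X: 125 nM each GST-E1A, His-CtBP) was incubated with pinned compound 2 h at 37 deg C in dark, in 50 mM Tris pH 8.0 buffer with 300 mM NaCl. Glutathione donor and nickel acceptor beads followed; AlphaScreen signal read after 1 h.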
Hits are given with their value; i = inactive; ? = inconclusive; nt = no result shown; [ ] = another dose, or the depositor's remark. Compounds with a hit are over-represented: about 18% of the library has one in this group of screens. Unless noted, calls follow the shape of the dose curve; as a rule, active = well fitted curve in the direction sought with a large enough effect; inconclusive = small, poorly fitted or top-dose-only effect, or another doubt; inactive = no such curve, though single readings can be large; an effect the other way counts as inactive or inconclusive.

SMILES	Six1-Eya2 blk	DT40 TDP1 CPT	IL1B secr inh	TDP1 block	DT40 TDP1 no CPT	CtBP-E1A blk
C/C(=N\Nc1nc(N)cc(Cl)n1)c1cccc(N)c1	i	?	i	i	?	i
CC(=O)N1c2c(cc(Br)cc2S(=O)(=O)N2CCN(c3ccccc3)CC2)CC1C (configuration not stated)	nt	23µM	nt	i	16µM	nt
Cc1ccc2nc(SCC(=O)N3CCCC3)[nH]c2c1	i	i	i	i	i	i
COC(=O)C(C)c1ccc(C(=O)c2cccs2)cc1 (configuration not stated)	nt	i	nt	i	i	nt
CCc1ccc(CNC(=O)c2ccc3c(Cl)c4c(nc3c2)CCCC4)cc1	nt	?	nt	i	23.1µM	nt
CC(C)(C)OC(=O)[C@H]1[C@H](c2ccc([N+](=O)[O-])cc2)C2(C(=O)c3ccccc3C2=O)C2c3ccccc3C=NN21 (some centres not stated)	i	?	i	i	18µM	i
O=c1c2cc(Cl)ccc2[nH]c(=S)n1Cc1ccccn1	i	18.4µM	i	i	?	i
Cc1ccc(C)c(N2CCN(C(=O)c3cc4ccc5cccnc5c4[nH]3)CC2)c1	nt	29.1µM	nt	i	?	nt
COc1ccc(C)cc1NC(=O)CSc1nnc(-c2cc3cccc(OC)c3o2)n1N	i	?	i	i	16µM	i
CCOc1ccc(NC(=O)CN(C)C(=O)C2CC(=O)N(c3ccc4c(c3)OCCO4)C2)cc1OCC (configuration not stated)	i	i	i	i[0.505 µM]	i	i
CSCC(=O)N1CCCC(CNC(=O)c2ccc(-c3ccccc3)cc2)C1 (configuration not stated)	i	23.1µM	i	i	23.1µM	i
C#Cc1ccc([C@H]2C=C(C(=O)N3CCN(Cc4ccccc4)CC3)O[C@@H](OCc3ccc(CO)cc3)C2)cc1	i	16µM	i	i	18µM	i
COc1ccc(N2CCN(C(c3nnnn3C3CCCC3)C(C)C)CC2)cc1 (configuration not stated)	i	21µM	i	i	18µM	i
Cc1cccc(C)c1NC(=O)c1cc(-c2ccccn2)nc2ccccc12	i	?	i	i	?	i
COc1ccccc1C(=O)CSc1nccn1C	i	?	i	i[0.0935 µM]	16.4µM	i
CC(=O)N(Cc1nc2sc(C)c(C)c2c(=O)[nH]1)C1CCCC1	i	21µM	i	i	?	i
Cn1nccc1C(=O)NC1CCCc2c1cnn2-c1ccc(C(C)(C)C)cc1 (configuration not stated)	i	2.9µM	i	i	2.9µM	i
O=C(c1nnc(-c2ccncc2)o1)c1ccccc1Cl	i	i	i	i	i	i
c1ccc2c(c1)[nH]c1ccccc12	i	i	i	i	i	i
COC(=O)c1ccc2nc(-c3cccc(Cl)c3)c(Cc3ccccc3OC)n2c1	i	16.4µM	i	nt	23.1µM	i
CCOC(=O)N1CCN(C(=O)C2CCN(C(=O)c3ccccc3C)CC2)CC1	i	0.92µM	-103	nt	1µM	i
O=C1N[C@@H](c2ccccc2)COC(=O)[C@H](Cc2ccc(F)cc2)C/C=C\C[C@H]1CC(=O)N(CCO)Cc1ccccc1	i	i	i	nt	i	i
CCN(CC)c1ccc(NC(=O)c2cccc(F)c2)c(C)c1	i	4.6µM	i	i	3.3µM	i
CCOC(=O)c1ccc(Nc2nnc(C)c3ccccc23)cc1	i	i	i	nt	16µM	?
COc1ccccc1NC(=O)CN1CCC(c2nc3ccc(C)cc3[nH]2)CC1	i	i	i	i	i	i
SMILES	Six1-Eya2 blk	DT40 TDP1 CPT	IL1B secr inh	TDP1 block	DT40 TDP1 no CPT	CtBP-E1A blk
NCCc1nnc(SCc2c(F)cccc2Cl)o1	i	i	i	i	?	i
CC(C)Cc1nc(SCc2cccnc2)c2c(=O)n(C)c(=O)n(C)c2n1	i	18µM	i	i	?	i
Cc1[nH]n(-c2ccc([N+](=O)[O-])cc2)c(=O)c1C=NCCc1c(C)[nH]c2ccccc12	i	16.4µM	i	i	16.4µM	i
O=C(O)CCSCCC(=O)O	i	i	i	nt	i	i
Cc1ccccc1OCC(O)COc1ccccc1C	i	?	i	nt	20.6µM	i
CCN(CC)c1ccc(/C=C2/SC(=O)N(C(C)C)C2=O)o1	i	i	-94	i	2.3µM	i
COc1ccc(COC(=O)N/N=C(\C)CC(=O)Nc2c(C)cc(C)cc2C)cc1	i	i	i	i	i	i
COCC(O)CNc1ccccc1 (configuration not stated)	i	i	i	i	i	i
CCS(=O)(=O)c1ncc(Cl)c(C(=O)NCc2ccc(OC)cc2)n1	nt	1.6µM	nt	i	i	nt
COc1ccccc1CNC(=O)CCC1N=C2c3ccccc3N=C(SCc3ccc(C)cc3C)N2C1=O (configuration not stated)	nt	16.4µM	nt	i	?	nt
